Screening results from PubChem.
Cycloheximide cs – counter-screen for Shiga toxin inhibitors: cycloheximide protein synthesis inhibition; cell reporter, cycloheximide protein synthesis inhibition counterscreen; max response, %; actives 12% (n = 300,000); in the data active = max response mostly above about 13%, no sharp cut-off; inactive = mostly below about 14%; also: read at 38.3 µM for the half of the compounds with a filed dose; 0% is about no effect
LmPK inhibitor – LmPK (Leishmania mexicana) enzyme inhibition. Q27686. purified LmPK, Kinase-Glo ATP luminescence, 1 h. Potency, µM (series often up to 57.5 µM), without a hit: at the highest dose activity change, negative = inhibition, hits mostly inhibitors. actives 0.37% (n = 290,000). AID 1721; also: potency is read from the fitted curve at half-maximal effect; % is scaled to controls: 0 for no effect and ±100 for the full control effect
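qHTS format; LmPK 0.1 nM; substrates PEP 0.5 mM and ADP 0.1 mM. One-hour room-temperature incubation, then coupled luciferase luminescence; 0.5 nM enzyme wells mark activation.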
Tb PYK inh – blocks Trypanosoma brucei pyruvate kinase; Potency, µM (titrated, usually from 76.8 µM), for inactives: at the top dose activity, negative = inhibition, usual class: inhibitors; actives 0.12% (n = 410,000); TbPYK enzyme, Kinase-Glo Plus ATP luminescence, 45 min; also: potency is read from the fitted curve at half-maximal effect; % is scaled to controls: 0 for no effect and ±100 for the full control effect; nearly all actives have a fitted effect of over 50% in size
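TbPYK + substrate in 50 mM TEA pH 7.2, 100 mM KCl, 10 mM MgCl2, 0.05% BSA, 0.01% Tween-20; cpd pinned; ADP 130 uM final; 45 min RT; Kinase-Glo Plus 10 min; luminescence endpoint.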
Shiga toxin inh – inhibitors of Shiga toxin in Vero cells | inhibition, % at 38.7 µM | actives 9.2% (n = 290,000) | AID 2315 | Vero cells, Shiga toxin protein synthesis inhibition reporter; in the data active = inhibition mostly above about 28%, no sharp cut-off; inactive = mostly below about 43%; also: 0% is about no effect
RE007 growth inh – less growth of the S. pombe RE007 Vpr strain | Potency, µM (highest dose often 92.2 µM), for the others: at the highest dose activity change, negative = less growth, most hits filed as inhibitors | actives 0.21% (n = 360,000) | S. pombe RE007 Vpr strain, BacTiter-Glo ATP luminescence, 24 h; active = well fitted falling curve with a large enough effect; inconclusive = small, poorly fitted or top-dose-only effect; inactive = no such curve, though single readings can be large or run the other way; also: potency is read from the fitted curve at half-maximal effect; % is scaled to controls: 0 for no effect and ±100 for the full control effect; nearly all actives have a fitted effect of over 50% in size
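Fission yeast RE007 carrying one integrated HIV-1 vpr copy, seeded at OD 0.01 in PMG+AL medium with 23 nL pinned compound. Grown 24 h at 30 degrees; viability read by BacTiter-Glo luminescence after 5 min.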
FBPA Giardia inh – inhibitors of Giardia lamblia fructose-1,6-bisphosphate aldolase; A8B2U2; purified Giardia FBPA; Potency, µM (top dose mostly 59.6 µM), without a hit: at the highest dose activity, negative = inhibition, actives largely listed as inhibitors; AID 2451; actives 0.71% (n = 290,000); also: potency is read from the fitted curve at half-maximal effect; % is scaled to controls: 0 for no effect and ±100 for the full control effect; nearly all actives have a fitted effect of over 55% in size
Target sequence (A8B2U2 whole entry, looked up): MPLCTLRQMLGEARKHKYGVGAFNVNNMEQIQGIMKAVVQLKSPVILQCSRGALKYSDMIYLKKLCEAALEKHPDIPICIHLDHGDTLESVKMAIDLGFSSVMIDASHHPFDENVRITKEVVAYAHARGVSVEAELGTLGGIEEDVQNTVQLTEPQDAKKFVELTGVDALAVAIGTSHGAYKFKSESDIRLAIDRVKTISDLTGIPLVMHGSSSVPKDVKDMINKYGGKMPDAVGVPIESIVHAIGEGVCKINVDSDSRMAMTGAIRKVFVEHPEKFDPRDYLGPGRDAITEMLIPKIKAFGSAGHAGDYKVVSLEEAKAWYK
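40 nM FBPA preincubated 10 min at RT with compound (up to 57.5 uM final), then substrate plus GAPDH/TPI/NAD/arsenate coupling and diaphorase/resazurin added. Fluorescence read after 20 min at RT, 525/598 nm.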
The depositor's hits bear a star. This is one part of a sample in which hits are shown more often than they occur. Unless noted, calls follow the shape of the dose curve; as a rule, active = well fitted curve in the direction sought with a large enough effect; inconclusive = small, poorly fitted or top-dose-only effect, or another doubt; inactive = no such curve, though single readings can be large; an effect the other way counts as inactive or inconclusive.

How did O=C(COC(=O)c1ccco1)c1ccc(Cl)cc1 do in these assays?
Cycloheximide cs: 29*; LmPK inhibitor: 1%; Tb PYK inh: 3%; Shiga toxin inh: 104*; RE007 growth inh: 14%; FBPA Giardia inh: -4%

Results for COc1ccccc1-c1ccc2c(c1)C(C)(Cc1ccc(F)c(Cl)c1)C(=O)N2 (stereo unspecified) ?
Tb PYK inh: -3%; RE007 growth inh: 0%

How did O=C(Cc1nc(=O)c2ccccc2s1)Nc1ccccc1 do in these assays?
Cycloheximide cs: 59*; LmPK inhibitor: -1%; Tb PYK inh: -3%; Shiga toxin inh: 67*; RE007 growth inh: 6%; FBPA Giardia inh: 7%

How did Clc1ccc(OCCn2cnc3ccccc32)c(Cl)c1 do in these assays?
Cycloheximide cs: 41*; LmPK inhibitor: 1%; Tb PYK inh: 2%; Shiga toxin inh: 64*; RE007 growth inh: inconclusive; FBPA Giardia inh: 0%

How did CN1CCN(c2ccc(NC(=O)c3ccco3)cc2Cl)CC1 do in these assays?
Cycloheximide cs: 47*; LmPK inhibitor: -3%; Tb PYK inh: -8%; Shiga toxin inh: 55; RE007 growth inh: -1%; FBPA Giardia inh: 0%

Results for CCOc1ccc(C2C(C(=O)c3ccco3)=C(O)C(=O)N2CCCn2ccnc2)cc1OCC (stereo unspecified) ?
Cycloheximide cs: -4; LmPK inhibitor: 6%; Tb PYK inh: 0%; Shiga toxin inh: -3; RE007 growth inh: 2%; FBPA Giardia inh: -29%

Results for CCOc1ccc2nc(N3CCN(C(=O)c4ccc5c(c4)CCCC5)CC3)sc2c1 ?
Tb PYK inh: -2%

What do the screens show for `CC(=O)c1cc(O)c2ccccc2c1O`?
Cycloheximide cs: 31*; LmPK inhibitor: -11%; Tb PYK inh: -14%; Shiga toxin inh: 66*; RE007 growth inh: -13%; FBPA Giardia inh: inconclusive

Results for Oc1ccc(Br)cc1C1C=C(c2ccc3c(c2)OCO3)NC(c2c(F)cccc2Cl)N1 (stereo unspecified) ?
Cycloheximide cs: 46*; Shiga toxin inh: 82*

How did O=C(OCC#CCSc1nc2ccccc2o1)c1ccco1 do in these assays?
Cycloheximide cs: 13*; LmPK inhibitor: 0%; Tb PYK inh: 2%; Shiga toxin inh: 31*; RE007 growth inh: -4%; FBPA Giardia inh: -8%

What do the screens show for `COc1ccc(Nc2nc(-c3ccc(OC)cc3)c(CCC(=O)O)s2)cc1`?
Cycloheximide cs: 2; LmPK inhibitor: 5%; Tb PYK inh: -6%; Shiga toxin inh: -6; RE007 growth inh: 6%; FBPA Giardia inh: 3%

How did FC(F)Sc1ccc(NC(=S)NC2CCCCC2)cc1 do in these assays?
Cycloheximide cs: 31*; LmPK inhibitor: 6%; Tb PYK inh: -7%; Shiga toxin inh: 114; RE007 growth inh: -18%; FBPA Giardia inh: -4%

What do the screens show for `COc1ccc(OC)c(CNc2nc3ccc(C)cc3n3nnnc23)c1`?
Tb PYK inh: -4%

How did CCOC(=O)c1c(NC(=O)/C=C/c2ccccc2)sc2c1CCCC2 do in these assays?
Tb PYK inh: -9%

Results for O=C(OCC#CCSc1nc2ccccc2o1)c1cc2ccccc2o1 ?
Cycloheximide cs: 15*; LmPK inhibitor: 3%; Tb PYK inh: 3%; Shiga toxin inh: 32; RE007 growth inh: 11%; FBPA Giardia inh: 0%

How did CN(CC(=O)Nc1ccccn1)S(=O)(=O)c1ccc(Cl)cc1 do in these assays?
Cycloheximide cs: 3; LmPK inhibitor: 4%; Tb PYK inh: -2%; Shiga toxin inh: -5; RE007 growth inh: 5%; FBPA Giardia inh: -2%

Results for Cc1ccccc1-n1c(O)c(/C=N/NC(=O)c2ccccc2O)c(=O)[nH]c1=S ?
Cycloheximide cs: 46*; LmPK inhibitor: 7%; Tb PYK inh: -20%; Shiga toxin inh: 76*; RE007 growth inh: 2%; FBPA Giardia inh: 22%
